From PubChem BioAssay
This is one part of a sample in which hits are shown more often than they occur.
ST2 IL33 inh = inhibitors of human ST2 (IL1RL1) binding to IL-33; inhibition, % for hits at 17 µM; 78,000 tested, 2.3% active; AlphaLISA ST2-Fc/biotin-IL-33 interaction, 1 h; AID 1259354; Q01638; in the data active means inhibition above about 30%
Target sequence (Q01638 whole entry, looked up): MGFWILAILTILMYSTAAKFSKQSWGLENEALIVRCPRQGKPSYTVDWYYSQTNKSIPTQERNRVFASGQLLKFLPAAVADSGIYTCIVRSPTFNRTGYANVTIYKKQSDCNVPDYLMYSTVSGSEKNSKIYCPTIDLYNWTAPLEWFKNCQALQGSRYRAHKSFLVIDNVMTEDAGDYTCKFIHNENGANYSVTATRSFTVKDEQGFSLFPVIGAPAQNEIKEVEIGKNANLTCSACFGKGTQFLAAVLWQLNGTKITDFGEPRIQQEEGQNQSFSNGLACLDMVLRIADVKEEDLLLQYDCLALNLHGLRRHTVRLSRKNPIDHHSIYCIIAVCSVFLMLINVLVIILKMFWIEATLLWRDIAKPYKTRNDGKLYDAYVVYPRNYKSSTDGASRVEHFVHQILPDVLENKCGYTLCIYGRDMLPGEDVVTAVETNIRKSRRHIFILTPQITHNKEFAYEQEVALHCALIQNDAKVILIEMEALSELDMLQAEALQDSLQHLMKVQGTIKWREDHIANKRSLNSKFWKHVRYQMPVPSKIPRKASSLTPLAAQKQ
Active calls of the source: *; i = inactive.

SMILES	ST2 IL33 inh
O=S(=O)(NCc1nc2cccnc2n1Cc1ccc(Cl)cc1)c1cccc(Cl)c1	i
CCc1nc(N)sc1C(=O)N1CCC2(CCOCC2)CC1	i
CC(C)(C)c1ccc(C(=O)Nc2ccc3c(c2)OCO3)cc1	i
O=C(NCCCN1CCCCC1)C1C2C=CC3(CN(Cc4cccs4)C(=O)C13)O2 (stereo not given)	i
O=C(CCc1nc(-c2ccccc2F)no1)NC1CCCc2ccccc21 (stereo not given)	i
CS(=O)(=O)N1CCN(c2ccc([N+](=O)[O-])c(NCCN3CCOCC3)c2)CC1	i
CC(=O)Nc1ccc(S(=O)(=O)N2C[C@@H]3C[C@H](C2)c2ccc(-c4ccccc4CN(C)C)c(=O)n2C3)cc1	i
CC(=O)c1cccc(N2CN=c3s/c(=C\c4cccnc4)c(=O)n3C2)c1	i
O=C(NCCCN1CCCC1)c1cc2cc3ccc(Cl)cc3nc2o1	i
O=C(O)c1ccc(S(=O)(=O)c2ccccc2)cc1	i
O=[N+]([O-])c1ccc(-c2cnc(-c3ccccc3)nc2)cc1	i
O=C1c2cccc([N+](=O)[O-])c2C(=O)N1C1CCCCCCC1	36%*
COc1ccc(NC2=C(N(C)C)C(=O)c3ccccc3C2=O)cc1	44%*
O=C(Cc1cccs1)Nc1ccccc1NC(=O)Cc1cccs1	i
CN1CCN(c2nc(-c3cccs3)cc(C(F)(F)F)n2)CC1	i
O=C(NCc1ccc2c(c1)OCO2)c1ccc2c(c1)N(Cc1ccc(Cl)cc1)C(=O)CS2	i
COc1ccc(CNC(=O)CCC2CCCN(C(=O)/C=C/c3cnc[nH]3)C2)c(OC)c1 (stereo not given)	i
COc1ccc(N(C(F)F)S(=O)(=O)c2ccc(C)cc2)cc1	i
COc1ccc2cc(C(=O)C3CCCN(CCc4cn[nH]c4)C3)ccc2c1 (stereo not given)	i
c1ccc2c(-c3cc(NC4CCNCC4)nc4[nH]ccc34)n[nH]c2c1	46%*
CCCOc1ccc(C(=O)Nc2cc(-c3nc4ncccc4o3)ccc2C)cc1	i
CNc1cc(-c2ccc3ccccc3n2)c2cc[nH]c2n1	52%*
Cc1ccccc1CN1CCC(CN(CC2CCCO2)C2CCSCC2)CC1 (stereo not given)	i
Cc1ccc(/C=C2\C(=O)NN(c3ccc(Cl)c(Cl)c3)C2=O)s1	i
O=[N+]([O-])c1ccccc1CN1C[C@H](O)C[C@H]1c1nc(Cc2ccc(F)cc2Cl)no1	i
SMILES	ST2 IL33 inh
O=C(O)c1cc(-c2ccc(Br)cc2)nc2ccc(Cl)cc12	i
C=CCOc1ccc(/C=C2/SC(=Nc3ccccc3)NC2=O)cc1OCC	37%*
CSc1cccc(NC(=O)N2CCC(Cn3cc(CN)nn3)CC2)c1	i
Fc1ccc2c(c1)Sc1ccccc1N2	36%*
Cn1c(=O)c2c(nc(N3CCN(c4ccccn4)CC3)n2Cc2ccccc2F)n(C)c1=O	i
COc1ccc(N(C)S(=O)(=O)c2cc(Br)cc3c2N(C(C)=O)C(C)C3)cc1 (stereo not given)	i
N#CC1=C(N)OC2=C(C(=O)CCC2)C1c1cccc(Oc2ccc(Cl)cc2)c1 (stereo not given)	i
O=C(O)CCCC[C@@H]1CCSS1	i
COc1ccc2oc(=Nc3cccc(C(F)(F)F)c3)c(C(=O)NC(C)=O)cc2c1	i
O=C(c1ccc2c(c1)C1C=CCC1C(c1cccc([N+](=O)[O-])c1)N2)N1CCCCC1 (stereo not given)	38%*
Cc1ccc(C)c(N(C)S(=O)(=O)c2c(C)[nH]c(=O)[nH]c2=O)c1	i
Cn1c(=O)c2c(nc(OCCc3ccccc3)n2Cc2ccccc2F)n(C)c1=O	30%*
O=C(CSc1ncn[nH]1)c1ccc(Br)cc1	i
Cc1ccc(-c2nc3ncccc3o2)cc1NC(=O)COc1ccc(Br)cc1	i
CS(=O)(=O)N(CC(=O)O)c1ccc(Cl)c(Cl)c1	i
CC1=NN(c2ccc(Br)cc2)C(=O)/C1=C/c1cccs1	39%*
O=C(c1ccccc1F)N1CCN(c2ccc([N+](=O)[O-])c3cccnc23)CC1	35%*
Cc1ccc(SCC(=O)Nc2ccc(C)c(OCc3cc(=O)n4cccc(C)c4n3)c2)cc1	i
COC(=O)c1ccc(-c2nc(CN3CCN(c4ccccc4F)CC3)c(C)o2)cc1	i
N#CCSc1nc2c(sc3ccccc32)c(=O)n1-c1ccccc1	i
Cc1cc(C)cc(NC(=O)C(=O)NCCC2=CCCCC2)c1	i
COC(=O)c1cc(C[C@H]2CNCC[C@H]2CC(=O)O)no1	77%*
Cc1ccsc1CN(C)C(=O)c1cc(CN(C)Cc2ccccc2)on1	i
CC(C)c1cc(CN(C)C(=O)c2cnn3ccn(C)c23)on1	i
CN(C)c1ccc(/C=C/c2c([N+](=O)[O-])c(=O)n(C)c(=O)n2C)cc1	i
COc1ccccc1/C=C/C1=NC(=C\C(Cl)=C\c2ccccc2)/C(=O)O1	i
COc1ccc(S(=O)(=O)N=C2C=C(C(C)C)C(=O)C=C2C)cc1	i
O=c1[nH]c(/C=C\c2ccccc2Cl)nc2ccccc12	44%*
CCSc1nc(-c2ccccc2)ccc1C#N	i
CN(C)Cc1csc(-c2nccn2CCc2cccnc2)c1	i
